Data published in the supplement of paper PMC10849652.
The full data set covers some 8,800 targets. This sample favours those with a hit. About 0.5% of all pairs of compound and target were hits.

What was measured:
Test in all cases: log2 fold change, soluble protein after heating vs DMSO (PISA); higher = thermal stabilisation; K562 lysate, 10 uM; active = over 0.2 and 3.5 SD of the protein, either way, in both replicates (recomputed)
vemurafenib = compound: CCCS(=O)(=O)Nc1ccc(F)c(C(=O)c2c[nH]c3ncc(-c4ccc(Cl)cc4)cc23)c1F [vemurafenib]
In short: (§1)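 Log-two fold change in thermal stability relative to solvent controls is reported from duplicates. For each sample, crude K562 extract from dounce-homogenised pellets in PBS pH 7.4 with 1 mM MgCl2, at 1 mg/mL protein, was treated with 10 μM compound for 30 min. Aliquots heated for 3 min across 48°C-58°C were pooled, brought to 0.5% NP-40 at 4°C and cleared at 21,000xg for 90 min. The supernatant was quantified by TMTpro 16plex LC-MS/MS with channel sums equalised.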

[1] = compound: CCCS(=O)(=O)Nc1ccc(F)c(C(=O)c2c[nH]c3ncc(Cl)cc23)c1F
In short: as §1

barasertib = compound: CCN(CCCOc1ccc2c(Nc3cc(CC(=O)Nc4cccc(F)c4)[nH]n3)ncnc2c1)CCOP(=O)(O)O [barasertib]
In short: as §1

[2] = compound: CC[C@@H]1C(=O)N(C)c2cnc(Nc3ccc(C(=O)NC4CCN(C)CC4)cc3OC)nc2N1C1CCCC1
In short: as §1

volasertib = compound: CC[C@@H]1C(=O)N(C)c2cnc(Nc3ccc(C(=O)N[C@H]4CC[C@H](N5CCN(CC6CC6)CC5)CC4)cc3OC)nc2N1C(C)C [volasertib]
In short: as §1

[3] = compound: CCn1c(C(=O)N(C2CC2)C2CC2)cc2c3c(ncn3C)c(Nc3cc(C)n(C)n3)nc21
In short: as §1

[4] = compound: CCn1cc(-c2ccnc3[nH]c(-c4cccc(CN(C)C)c4)cc23)c(-c2ccc(NC(=O)N(C)C)cc2)n1
In short: as §1

[5] = compound: CN1CCC(CNc2ccc3ncc(-c4cccc(OC(F)(F)F)c4)n3n2)CC1
In short: as §1

saracatinib = compound: CN1CCN(CCOc2cc(OC3CCOCC3)c3c(Nc4c(Cl)ccc5c4OCO5)ncnc3c2)CC1 [saracatinib]
In short: as §1

sotrastaurin = compound: CN1CCN(c2nc(C3=C(c4c[nH]c5ccccc45)C(=O)NC3=O)c3ccccc3n2)CC1 [sotrastaurin]
In short: as §1

Measured: log2 fold change

USP10 isoform 2 (UniProt Q14694)
inactive: vemurafenib 0.021 | [1] 0.013 | barasertib 0.002 | [2] -0.005 | volasertib -0.039 | [3] 0.013 | [4] -0.079 | [5] 0 | saracatinib 0.005 | sotrastaurin 0.008

ZNF609 (UniProt O15014)
inactive: vemurafenib 0.165 | [1] 0.033 | barasertib 0.027 | [2] 0.011 | volasertib 0.005 | [3] 0.022 | [4] -0.014 | [5] 0.064 | saracatinib 0.004 | sotrastaurin 0.013

WDHD1 (UniProt O75717)
inactive: vemurafenib -0.03 | [1] 0.022 | barasertib -0.02 | [2] -0.011 | volasertib -0.026 | [3] -0.001 | [4] 0.078 | [5] -0.066 | saracatinib 0.024 | sotrastaurin 0.003

UNC13D (UniProt Q70J99)
inactive: vemurafenib 0.039 | [1] 0.027 | barasertib 0.024 | [2] -0.073 | volasertib -0.083 | [3] 0.012 | [4] 0.026 | [5] -0.015 | saracatinib 0.05 | sotrastaurin -0.022

YLPM1 (UniProt P49750)
UniProt P49750, sequence (P49750 whole entry, looked up): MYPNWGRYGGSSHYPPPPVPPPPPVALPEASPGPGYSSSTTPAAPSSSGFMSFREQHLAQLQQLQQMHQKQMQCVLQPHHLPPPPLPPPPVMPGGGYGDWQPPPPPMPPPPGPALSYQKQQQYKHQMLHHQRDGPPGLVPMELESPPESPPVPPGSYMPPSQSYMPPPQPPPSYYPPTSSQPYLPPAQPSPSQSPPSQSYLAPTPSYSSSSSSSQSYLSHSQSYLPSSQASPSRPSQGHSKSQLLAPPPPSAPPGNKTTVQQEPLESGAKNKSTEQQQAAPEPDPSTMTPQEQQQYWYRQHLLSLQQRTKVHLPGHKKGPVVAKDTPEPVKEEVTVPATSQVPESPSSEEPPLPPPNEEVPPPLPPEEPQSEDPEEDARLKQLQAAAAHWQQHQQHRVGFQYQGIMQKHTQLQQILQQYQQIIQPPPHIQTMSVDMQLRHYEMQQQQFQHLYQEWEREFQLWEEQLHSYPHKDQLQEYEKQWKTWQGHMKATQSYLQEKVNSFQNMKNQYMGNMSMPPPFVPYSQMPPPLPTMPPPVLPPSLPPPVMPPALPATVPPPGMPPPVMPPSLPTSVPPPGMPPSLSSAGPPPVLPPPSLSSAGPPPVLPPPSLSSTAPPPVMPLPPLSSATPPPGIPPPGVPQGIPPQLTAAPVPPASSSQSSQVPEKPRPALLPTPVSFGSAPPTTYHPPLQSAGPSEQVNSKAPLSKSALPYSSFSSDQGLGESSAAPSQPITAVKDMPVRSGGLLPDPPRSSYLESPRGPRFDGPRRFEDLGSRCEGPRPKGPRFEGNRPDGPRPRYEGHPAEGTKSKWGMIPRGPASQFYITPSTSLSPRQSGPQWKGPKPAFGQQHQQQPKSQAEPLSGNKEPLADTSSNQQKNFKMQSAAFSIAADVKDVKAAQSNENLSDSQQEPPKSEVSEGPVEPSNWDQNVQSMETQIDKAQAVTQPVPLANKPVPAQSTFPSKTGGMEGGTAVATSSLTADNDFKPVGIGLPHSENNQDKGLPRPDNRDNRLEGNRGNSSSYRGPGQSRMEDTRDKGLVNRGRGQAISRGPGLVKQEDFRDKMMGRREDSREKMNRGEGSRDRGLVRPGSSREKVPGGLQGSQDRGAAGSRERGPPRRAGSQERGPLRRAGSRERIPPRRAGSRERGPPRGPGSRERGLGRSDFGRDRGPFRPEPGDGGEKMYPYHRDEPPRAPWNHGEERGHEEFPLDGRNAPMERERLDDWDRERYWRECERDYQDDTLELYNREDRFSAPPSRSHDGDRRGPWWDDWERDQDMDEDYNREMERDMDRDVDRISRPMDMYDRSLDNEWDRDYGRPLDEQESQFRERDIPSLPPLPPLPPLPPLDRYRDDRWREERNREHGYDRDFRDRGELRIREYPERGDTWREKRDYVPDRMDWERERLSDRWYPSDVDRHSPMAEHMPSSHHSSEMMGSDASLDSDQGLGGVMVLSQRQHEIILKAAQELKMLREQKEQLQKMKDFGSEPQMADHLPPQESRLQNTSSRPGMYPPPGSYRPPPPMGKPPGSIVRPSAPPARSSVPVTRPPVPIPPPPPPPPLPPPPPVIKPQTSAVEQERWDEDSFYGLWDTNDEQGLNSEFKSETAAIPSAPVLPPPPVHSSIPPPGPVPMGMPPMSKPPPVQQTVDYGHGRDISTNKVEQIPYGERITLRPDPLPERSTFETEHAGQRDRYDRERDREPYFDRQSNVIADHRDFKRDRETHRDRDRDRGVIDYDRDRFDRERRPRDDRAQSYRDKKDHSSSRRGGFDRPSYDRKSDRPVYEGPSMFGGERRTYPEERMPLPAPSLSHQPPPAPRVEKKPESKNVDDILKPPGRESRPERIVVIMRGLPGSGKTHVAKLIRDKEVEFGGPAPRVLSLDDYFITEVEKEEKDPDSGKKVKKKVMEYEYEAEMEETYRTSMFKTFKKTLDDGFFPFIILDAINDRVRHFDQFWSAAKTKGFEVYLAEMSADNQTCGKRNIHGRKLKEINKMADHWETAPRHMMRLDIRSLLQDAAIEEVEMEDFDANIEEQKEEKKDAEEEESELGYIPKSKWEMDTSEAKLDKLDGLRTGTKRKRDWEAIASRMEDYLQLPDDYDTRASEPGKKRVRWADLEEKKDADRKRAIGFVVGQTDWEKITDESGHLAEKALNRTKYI
inactive: vemurafenib 0.062 | [1] 0.005 | barasertib 0.032 | [2] 0.069 | volasertib -0.019 | [3] -0.018 | [4] 0.165 | [5] -0.085 | saracatinib 0.033 | sotrastaurin 0.012

VRK1 (UniProt Q99986)
inactive: vemurafenib 0.024 | [1] 0.024 | barasertib -0.002 | [2] -0.051 | volasertib -0.03 | [3] 0 | [4] -0.041 | [5] 0.031 | saracatinib 0.002 | sotrastaurin 0.178

ZFYVE19 (UniProt Q96K21)
active: [4] -0.232
inactive: vemurafenib 0 | [1] 0.02 | barasertib 0.016 | [2] 0.077 | volasertib 0.023 | [3] 0.006 | [5] 0.126 | saracatinib -0.027 | sotrastaurin 0.013

XAB2 (UniProt Q9HCS7)
inactive: vemurafenib 0.033 | [1] 0.075 | barasertib -0.015 | [2] 0.065 | volasertib -0.02 | [3] 0.05 | [4] -0.044 | [5] 0.017 | saracatinib 0.006 | sotrastaurin 0

WDR6 (UniProt Q9NNW5)
inactive: vemurafenib 0.008 | [1] -0.007 | barasertib 0.013 | [2] -0.006 | volasertib -0.029 | [3] -0.009 | [4] -0.053 | [5] 0.033 | saracatinib 0.01 | sotrastaurin 0.116

ZNF598 isoform 3 (UniProt Q86UK7)
inactive: vemurafenib 0.022 | [1] 0.036 | barasertib 0.019 | [2] 0.067 | volasertib -0.032 | [3] 0.017 | [4] -0.011 | [5] 0.001 | saracatinib -0.008 | sotrastaurin 0.014

ZC3H11A (UniProt O75152)
inactive: vemurafenib 0.104 | [1] 0.084 | barasertib 0.055 | [2] 0.03 | volasertib -0.022 | [3] 0 | [4] 0.283 | [5] -0.182 | saracatinib -0.016 | sotrastaurin 0.013

USP48 isoform 8 (UniProt Q86UV5)
inactive: vemurafenib -0.002 | [1] 0.036 | barasertib 0.002 | [2] -0.013 | volasertib -0.043 | [3] 0.007 | [4] -0.011 | [5] -0.032 | saracatinib -0.004 | sotrastaurin 0.031

VPS39 (UniProt Q96JC1)
inactive: vemurafenib -0.034 | [1] 0.014 | barasertib 0.022 | [2] -0.029 | volasertib -0.045 | [3] 0.001 | [5] -0.151 | saracatinib 0.018 | sotrastaurin -0.008
active: [4] 0.73

WDR3 (UniProt Q9UNX4)
inactive: vemurafenib -0.01 | [1] 0.011 | barasertib 0.042 | [2] -0.063 | volasertib -0.043 | [3] 0.01 | [4] -0.024 | [5] 0.019 | saracatinib 0.002 | sotrastaurin 0.062

WDR24 (UniProt Q96S15)
inactive: vemurafenib 0.083 | [1] -0.036 | barasertib 0.129 | [2] -0.055 | volasertib -0.035 | [3] 0.047 | [4] -0.026 | [5] 0.043 | saracatinib 0.078 | sotrastaurin 0.082

VPS4A (UniProt Q9UN37)
UniProt Q9UN37, sequence (Q9UN37 whole entry, looked up): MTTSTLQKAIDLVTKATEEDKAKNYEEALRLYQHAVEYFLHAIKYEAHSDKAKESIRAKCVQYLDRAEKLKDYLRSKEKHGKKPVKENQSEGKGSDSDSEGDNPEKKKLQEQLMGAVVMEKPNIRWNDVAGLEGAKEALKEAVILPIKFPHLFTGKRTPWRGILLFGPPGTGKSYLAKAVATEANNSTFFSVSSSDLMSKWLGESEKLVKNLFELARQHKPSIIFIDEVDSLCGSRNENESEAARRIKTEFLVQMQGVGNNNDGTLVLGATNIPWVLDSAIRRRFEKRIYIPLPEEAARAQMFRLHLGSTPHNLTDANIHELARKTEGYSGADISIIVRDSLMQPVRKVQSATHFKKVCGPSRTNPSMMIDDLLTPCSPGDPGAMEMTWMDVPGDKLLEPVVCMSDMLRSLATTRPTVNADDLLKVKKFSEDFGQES
inactive: vemurafenib 0.096 | [1] -0.006 | barasertib 0.014 | [2] -0.063 | volasertib -0.09 | [3] 0.054 | [4] -0.12 | [5] -0.036 | saracatinib 0.027 | sotrastaurin 0.056

YTHDC2 (UniProt Q9H6S0)
inactive: vemurafenib 0.068 | [1] 0.022 | barasertib 0.07 | [2] -0.013 | volasertib -0.027 | [3] 0.025 | [4] 0.025 | [5] 0.005 | saracatinib 0.015 | sotrastaurin 0.022

XPOT (UniProt O43592)
UniProt O43592, sequence (O43592 whole entry, looked up): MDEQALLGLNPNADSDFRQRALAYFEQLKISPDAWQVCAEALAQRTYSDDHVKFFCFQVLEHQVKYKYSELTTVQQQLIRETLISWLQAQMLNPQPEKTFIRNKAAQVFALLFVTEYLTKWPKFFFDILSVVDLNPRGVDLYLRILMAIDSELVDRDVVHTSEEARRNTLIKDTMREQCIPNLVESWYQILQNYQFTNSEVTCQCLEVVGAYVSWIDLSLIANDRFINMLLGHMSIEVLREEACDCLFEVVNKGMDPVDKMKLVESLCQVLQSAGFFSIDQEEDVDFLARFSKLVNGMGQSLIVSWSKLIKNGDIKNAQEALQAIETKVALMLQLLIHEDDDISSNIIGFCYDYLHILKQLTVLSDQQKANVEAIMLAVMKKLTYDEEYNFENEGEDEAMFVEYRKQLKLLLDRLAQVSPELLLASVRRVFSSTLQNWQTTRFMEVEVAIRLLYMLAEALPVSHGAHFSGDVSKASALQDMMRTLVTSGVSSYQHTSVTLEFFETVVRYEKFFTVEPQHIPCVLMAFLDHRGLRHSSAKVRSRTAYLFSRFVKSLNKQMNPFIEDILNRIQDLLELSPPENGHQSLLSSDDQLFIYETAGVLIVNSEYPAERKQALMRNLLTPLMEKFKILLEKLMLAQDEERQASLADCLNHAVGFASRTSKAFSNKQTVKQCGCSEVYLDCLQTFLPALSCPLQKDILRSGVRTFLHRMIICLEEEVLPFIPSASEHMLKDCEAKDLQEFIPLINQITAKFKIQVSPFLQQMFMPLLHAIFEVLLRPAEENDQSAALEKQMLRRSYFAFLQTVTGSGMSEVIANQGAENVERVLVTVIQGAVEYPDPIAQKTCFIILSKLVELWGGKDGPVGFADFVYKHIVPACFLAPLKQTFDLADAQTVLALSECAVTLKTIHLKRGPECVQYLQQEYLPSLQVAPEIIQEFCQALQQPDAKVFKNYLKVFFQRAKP
inactive: vemurafenib -0.023 | [1] 0.014 | barasertib 0.011 | [2] -0.097 | volasertib -0.047 | [3] 0.036 | [4] -0.065 | [5] -0.001 | saracatinib -0.005 | sotrastaurin 0.002

USP3 (UniProt Q9Y6I4)
inactive: vemurafenib 0.041 | [1] -0.007 | barasertib 0.008 | [2] 0.023 | volasertib -0.012 | [3] -0.011 | [4] 0.064 | [5] -0.041 | saracatinib 0.011 | sotrastaurin 0.011

WRB (UniProt O00258)
inactive: vemurafenib 0.086 | [1] 0.077 | barasertib 0.098 | [2] -0.011 | volasertib 0.015 | [3] -0.148 | [4] -0.176 | [5] 0.068 | saracatinib -0.147 | sotrastaurin 0.013

WIPI2 (UniProt Q9Y4P8)
inactive: vemurafenib -0.028 | [1] 0.012 | barasertib -0.06 | [2] -0.073 | volasertib -0.022 | [3] 0.002 | [4] -0.108 | [5] 0.09 | saracatinib 0.01 | sotrastaurin -0.002

VPS54 (UniProt Q9P1Q0)
inactive: vemurafenib 0.046 | [1] -0.015 | barasertib -0.042 | [2] -0.037 | volasertib 0.068 | [3] -0.259 | [4] -0.278 | [5] 0.141 | saracatinib 0.05 | sotrastaurin -0.087

YWHAQ (UniProt P27348)
inactive: vemurafenib -0.029 | [1] 0.009 | barasertib -0.023 | [2] 0.025 | volasertib 0.023 | [3] -0.003 | [5] -0.092 | saracatinib -0.012 | sotrastaurin -0.047
active: [4] 0.625

VAMP2 (UniProt P63027)
active: [2] -0.286
inactive: vemurafenib 0.002 | [1] -0.027 | barasertib 0.012 | volasertib 0.009 | [3] 0.02 | [4] 0.057 | [5] 0.091 | saracatinib 0.033 | sotrastaurin -0.028

WDR7 (UniProt Q9Y4E6)
UniProt Q9Y4E6, sequence (Q9Y4E6 whole entry, looked up): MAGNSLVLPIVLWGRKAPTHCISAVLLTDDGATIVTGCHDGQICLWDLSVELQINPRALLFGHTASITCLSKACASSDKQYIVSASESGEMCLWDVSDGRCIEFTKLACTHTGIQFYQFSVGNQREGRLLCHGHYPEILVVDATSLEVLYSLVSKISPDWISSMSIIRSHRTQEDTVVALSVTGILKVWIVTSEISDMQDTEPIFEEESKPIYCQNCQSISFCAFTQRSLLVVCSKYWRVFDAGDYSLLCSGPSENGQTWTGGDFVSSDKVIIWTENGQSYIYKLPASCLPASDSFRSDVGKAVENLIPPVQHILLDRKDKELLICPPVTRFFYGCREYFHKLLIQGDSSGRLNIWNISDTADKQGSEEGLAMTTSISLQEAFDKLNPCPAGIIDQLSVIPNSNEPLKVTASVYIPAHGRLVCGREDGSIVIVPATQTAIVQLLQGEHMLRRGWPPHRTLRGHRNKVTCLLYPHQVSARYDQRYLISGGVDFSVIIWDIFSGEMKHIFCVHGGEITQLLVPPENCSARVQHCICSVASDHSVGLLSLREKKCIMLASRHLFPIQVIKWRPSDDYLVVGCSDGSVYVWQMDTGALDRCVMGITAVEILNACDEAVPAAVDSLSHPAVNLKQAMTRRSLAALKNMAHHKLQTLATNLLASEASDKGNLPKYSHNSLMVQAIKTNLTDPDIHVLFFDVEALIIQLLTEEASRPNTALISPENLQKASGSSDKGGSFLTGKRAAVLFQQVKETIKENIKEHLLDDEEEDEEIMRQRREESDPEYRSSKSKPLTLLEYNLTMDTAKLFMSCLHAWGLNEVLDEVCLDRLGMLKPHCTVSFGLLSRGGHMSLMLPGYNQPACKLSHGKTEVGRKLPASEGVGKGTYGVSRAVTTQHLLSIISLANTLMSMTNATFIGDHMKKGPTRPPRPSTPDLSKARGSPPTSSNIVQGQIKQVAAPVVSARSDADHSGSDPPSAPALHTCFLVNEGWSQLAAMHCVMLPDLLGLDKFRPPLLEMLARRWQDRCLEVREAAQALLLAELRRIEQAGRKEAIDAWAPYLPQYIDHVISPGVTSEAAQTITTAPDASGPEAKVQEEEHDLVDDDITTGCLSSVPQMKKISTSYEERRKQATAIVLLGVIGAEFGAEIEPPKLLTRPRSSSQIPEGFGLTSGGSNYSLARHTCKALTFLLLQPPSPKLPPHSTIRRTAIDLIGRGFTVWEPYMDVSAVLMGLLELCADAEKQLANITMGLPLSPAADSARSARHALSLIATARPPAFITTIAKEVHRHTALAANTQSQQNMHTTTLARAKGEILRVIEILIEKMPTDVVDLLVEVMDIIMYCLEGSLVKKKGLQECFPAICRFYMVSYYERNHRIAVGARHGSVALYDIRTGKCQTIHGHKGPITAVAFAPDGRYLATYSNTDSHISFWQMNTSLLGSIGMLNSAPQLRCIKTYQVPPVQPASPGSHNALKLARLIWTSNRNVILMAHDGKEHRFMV
inactive: vemurafenib -0.005 | [1] -0.035 | barasertib -0.019 | [2] -0.041 | volasertib -0.057 | [3] 0.029 | [4] -0.007 | [5] 0.047 | saracatinib -0.018 | sotrastaurin 0.01

ZNF318 (UniProt Q5VUA4)
inactive: vemurafenib 0.089 | [1] 0.025 | barasertib 0.077 | [2] 0.025 | volasertib 0.011 | [3] -0.007 | [4] 0.086 | [5] -0.033 | saracatinib 0.079 | sotrastaurin 0.047

WDCP (UniProt Q9H6R7)
inactive: vemurafenib -0.004 | [1] 0.033 | barasertib 0.032 | [2] 0.031 | volasertib -0.019 | [3] -0.04 | [4] 0.003 | [5] 0.01 | saracatinib -0.011 | sotrastaurin 0.039

YEATS4 (UniProt O95619)
inactive: vemurafenib -0.032 | [1] 0.003 | barasertib 0.05 | [2] 0.045 | volasertib -0.028 | [3] 0.014 | [5] 0 | saracatinib 0.031 | sotrastaurin 0.022
active: [4] 0.746

USP48 (UniProt Q86UV5)
active: [4] -0.821
inactive: vemurafenib 0.043 | [1] 0.074 | barasertib -0.024 | [2] 0.047 | volasertib -0.102 | [3] -0.057 | [5] 0.146 | saracatinib -0.021 | sotrastaurin -0.12

WDR36 (UniProt Q8NI36)
inactive: vemurafenib 0.014 | [1] 0.018 | barasertib 0.011 | [2] -0.058 | volasertib -0.022 | [3] 0.034 | [4] 0.012 | [5] -0.076 | saracatinib -0.015 | sotrastaurin 0.044
